Test [1] is described as follows: E. coli DRC41 culture turbidity changes, primary screen, E. coli filamentation inducer project, strain DRC41, OD650, 48 h (AID 1152).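 Also: E. coli MC1000 strain DRC41 lacking acrAB efflux pump and sulA.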 The following applies: E. coli DRC41 (acrAB sulA), higher = more signal, called active from +8 up or from −8 down.
Test [2] is described as follows: small-molecule binders of probe aLefty1, primary screen, biochemical, small-molecule microarray, 635/667 nm fluorescence (AID 1153).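 Also: score merges spot fluorescence with signal-to-noise ratio from the scanned slide images.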 The note with it: higher = more signal.
Test [3] in a line: PSAC antagonists in infected red cells, primary screen, cell-based, P. falciparum Indochina, OD700, 1 h (AID 1154). The note with it: P. falciparum Indochina infected RBC osmotic lysis, higher = more signal, called active from +8 up or from −8 down.
Test [4] in a line: PSAC antagonists in infected red cells, primary screen, cell-based, P. falciparum Indochina, OD700, 2 h (AID 1155).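 Also: lysis reports solute entry through the parasite surface anion channel PSAC; channel blockers reduce lysis of infected cells.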 The note with it: P. falciparum Indochina infected erythrocytes, osmotic lysis OD700; higher = more signal, called active from +8 up or from −8 down.
Test [5] can be described thus: osmotic lysis modulators in infected erythrocytes, primary screen, PSAC antagonist project, cell-based, P. falciparum Indochina, OD700, 3 h (AID 1156). The following applies: higher = more signal, called active from +8 up or from −8 down.
Test [6] can be described thus: PSAC antagonists in infected red cells, primary screen, cell-based, P. falciparum Indochina, OD700, 18 h (AID 1157). The note with it: P. falciparum Indochina infected erythrocytes, osmotic lysis OD700, 18 h; higher = more signal, called active from +8 up or from −8 down.
A short description of test [7]: modulators of S6 phosphorylation in cells, primary screen, cell-based, A549, cytoblot, luminescence, serum-stimulated (AID 1158).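 Also: serum-stimulated A549 lung adenocarcinoma cells; signal is phosphorylated S6 detected by cytoblot immunostaining with HRP secondary.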 The following applies: A549 phospho-S6 cytoblot, 5 h, higher = more signal.
Test [8] concerns the target NADPH oxidase 2 (Homo sapiens) (UniProt P04839). The experiment in a line: NOX2-dependent H2O2 signal modulators, primary screen, NOX inhibitor project, cell-based, HEK293-NOX2, PMA-stimulated, Amplex Red fluorescence (AID 1159). Also: test concentration not given here. The note with it: 45 min, higher = more signal, called active from +8 up or from −8 down.
The target in test [9] is NADPH oxidase 4 (Homo sapiens) (UniProt Q9NPH5). The experiment in a line: NOX4-dependent H2O2 signal modulators, primary screen, NOX inhibitor project, cell-based, HEK293-NOX4, tetracycline-induced, Amplex Red fluorescence (AID 1160). The note with it: 45 min, higher = more signal, called active from +8 up or from −8 down.
The target in test [10] is NADPH oxidase 5 (Homo sapiens) (UniProt Q96PH1). Kind of test: NOX5-dependent H2O2 signal modulators, primary screen, NOX inhibitor project, cell-based, HEK293-NOX5, Amplex Red fluorescence (AID 1161). The following applies: HEK293-NOX5, ionomycin, 45 min, higher = more signal.
A short description of test [11]: A549 cell viability effects, profiling panel, calcein-AM fluorescence, 48 h, basal (AID 1162). Also: test concentration not given here. The note with it: higher = more signal.
Test [12] can be described thus: adipocyte viability effects, profiling panel, cell-based, 3T3-L1 adipocytes, calcein-AM fluorescence, 48 h, basal (AID 1163). Also: test concentration not given here. The note with it: 3T3-L1 adipocytes viability, higher = more signal.
Test [13] can be described thus: HepG2 cell viability effects, profiling panel, calcein-AM fluorescence, 48 h, basal (AID 1164). Also: test concentration not given here. The following applies: higher = more signal.
Test [14] in a line: MM1S cell viability effects, profiling panel, calcein-AM fluorescence, 48 h, basal (AID 1165).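 Also: viability of MM1S multiple myeloma cells under basal unstimulated conditions; test concentration not given here.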 The following applies: higher = more signal.
Test [15] can be described thus: basal RPMI8226 viability, no added stimulus, profiling panel, cell-based, calcein-AM fluorescence, 48 h, PK04 Diversity Set (AID 1166).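 Also: cells grown under basal conditions without added stimulus; test concentration not given here.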 The note with it: RPMI8226 myeloma viability, higher = more signal.
Test [16] is described as follows: basal HepG2 mitochondrial membrane potential changes, profiling panel, cell-based, JC-1 fluorescence, 24 h, 100 nL compound (AID 1167). Also: test concentration not given here. The following applies: higher = more signal.
Test [17] in a line: basal 3T3-L1 adipocyte mitochondrial potential changes, profiling panel, cell-based, JC-1 fluorescence, 3T3-L1 adipocytes, 24 h, 100 nL compound (AID 1168). Also: test concentration not given here. The note with it: JC-1 mitochondrial fluorescence, higher = more signal, called active from +8 up or from −8 down.
Test [18] in a line: basal RPMI8226 mitochondrial membrane potential changes, profiling panel, cell-based, JC-1 fluorescence, 24 h, 100 nL compound (AID 1169). Also: test concentration not given here. The following applies: RPMI8226 myeloma, JC-1 mitochondrial potential fluorescence, higher = more signal.
A short description of test [19]: basal MM1S mitochondrial membrane potential changes, profiling panel, cell-based, JC-1 fluorescence, 24 h, 100 nL compound (AID 1170). Also: test concentration not given here. The note with it: higher = more signal.
Test [20] in a line: A549 lung cancer cell viability effects, profiling panel, resazurin fluorescence, 24 h, PK04 Diversity Set (AID 1171). Also: test concentration not given here. The following applies: higher = more signal, called active from +8 up or from −8 down. For orientation: The colour change of resazurin is a common sign of viable cells or microbes.

The values that follow come from PubChem BioAssay.

Active and inactive are the calls of the source.

NADPH oxidase 4 (Homo sapiens), sequence (Q9NPH5 whole entry, looked up): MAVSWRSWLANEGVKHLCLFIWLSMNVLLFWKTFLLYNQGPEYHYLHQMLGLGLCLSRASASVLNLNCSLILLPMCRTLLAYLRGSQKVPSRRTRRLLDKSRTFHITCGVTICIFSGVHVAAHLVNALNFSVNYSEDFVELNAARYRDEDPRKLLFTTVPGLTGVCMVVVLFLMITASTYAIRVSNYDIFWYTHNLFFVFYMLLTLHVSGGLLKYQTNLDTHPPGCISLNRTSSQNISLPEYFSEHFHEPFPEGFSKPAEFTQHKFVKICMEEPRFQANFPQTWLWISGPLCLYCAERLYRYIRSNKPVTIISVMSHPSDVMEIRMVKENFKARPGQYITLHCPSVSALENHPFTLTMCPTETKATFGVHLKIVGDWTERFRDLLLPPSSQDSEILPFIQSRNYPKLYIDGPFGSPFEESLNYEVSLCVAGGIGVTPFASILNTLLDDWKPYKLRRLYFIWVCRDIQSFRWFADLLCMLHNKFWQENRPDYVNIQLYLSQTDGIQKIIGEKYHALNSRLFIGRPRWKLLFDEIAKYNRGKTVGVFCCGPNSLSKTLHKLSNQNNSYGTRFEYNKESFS
NADPH oxidase 5 (Homo sapiens), sequence (Q96PH1 whole entry, looked up): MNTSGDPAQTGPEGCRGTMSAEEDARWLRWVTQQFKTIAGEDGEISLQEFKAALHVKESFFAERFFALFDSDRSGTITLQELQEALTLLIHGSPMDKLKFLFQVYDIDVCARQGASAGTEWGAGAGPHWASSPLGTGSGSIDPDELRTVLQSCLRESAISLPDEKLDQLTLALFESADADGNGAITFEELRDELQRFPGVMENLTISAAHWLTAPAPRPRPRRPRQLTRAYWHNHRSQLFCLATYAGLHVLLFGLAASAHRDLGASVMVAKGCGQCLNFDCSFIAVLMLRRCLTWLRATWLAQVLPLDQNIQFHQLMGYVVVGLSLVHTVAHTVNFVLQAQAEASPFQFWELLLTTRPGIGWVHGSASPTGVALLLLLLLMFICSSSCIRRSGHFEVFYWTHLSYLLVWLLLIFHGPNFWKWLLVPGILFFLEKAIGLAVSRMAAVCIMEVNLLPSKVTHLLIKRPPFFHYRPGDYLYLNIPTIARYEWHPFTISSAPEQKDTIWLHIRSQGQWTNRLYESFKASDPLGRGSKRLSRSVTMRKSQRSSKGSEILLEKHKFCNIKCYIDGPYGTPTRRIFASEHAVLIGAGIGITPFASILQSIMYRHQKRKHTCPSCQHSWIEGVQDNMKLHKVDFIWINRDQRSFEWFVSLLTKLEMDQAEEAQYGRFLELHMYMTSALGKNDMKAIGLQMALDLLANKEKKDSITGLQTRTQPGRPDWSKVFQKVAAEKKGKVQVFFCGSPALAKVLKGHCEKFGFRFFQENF
NADPH oxidase 2 (Homo sapiens), sequence (P04839 whole entry, looked up): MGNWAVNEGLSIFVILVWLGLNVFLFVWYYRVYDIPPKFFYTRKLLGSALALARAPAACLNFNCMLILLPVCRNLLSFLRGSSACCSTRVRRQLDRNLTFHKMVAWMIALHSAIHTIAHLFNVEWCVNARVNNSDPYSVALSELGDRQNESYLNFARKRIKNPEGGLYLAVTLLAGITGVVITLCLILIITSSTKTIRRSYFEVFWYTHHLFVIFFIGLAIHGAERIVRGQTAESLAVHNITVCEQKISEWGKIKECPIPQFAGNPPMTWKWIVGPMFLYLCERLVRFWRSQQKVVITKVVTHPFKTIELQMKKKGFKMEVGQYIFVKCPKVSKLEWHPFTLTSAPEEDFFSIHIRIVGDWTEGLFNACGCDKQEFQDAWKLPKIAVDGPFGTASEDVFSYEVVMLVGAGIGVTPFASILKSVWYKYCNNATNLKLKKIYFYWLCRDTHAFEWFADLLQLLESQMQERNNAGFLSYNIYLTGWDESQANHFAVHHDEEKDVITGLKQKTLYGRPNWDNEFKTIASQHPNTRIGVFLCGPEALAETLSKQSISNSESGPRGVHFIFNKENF

For `C[n+]1ccc2ccc(O)cc2c1`, the z-score is 0.0539 (inactive) in [1]; 0.907 (inactive) in test [3]; 0.557 (inactive) in test [4]; 1.95 (inactive) in test [5]; 0.374 (inactive) in [6]; 0.387 in [7]. For the same compound, the z-score was -0.469 (inactive) in test [8]; -0.566 (inactive) in [9]; 0.0145 in test [10]; -0.274 in test [11]; 0.509 in test [12]; -1.33 in test [13]. For the same compound, the z-score was 0.653 in test [14]; -1.91 in test [15]; -0.774 in test [16]; -0.917 (inactive) in test [17]; 1.03 in test [18]; -0.723 in test [19]. The z-score in [20] is -0.733 (inactive). Besides, the composite z-score in test [2] was -0.109.

As for `CO[C@H]1O[C@H](CO)[C@@H](OC(=O)Nc2ccccc2-c2ccccc2)[C@H](OC(=O)Nc2ccccc2-c2ccccc2)[C@H]1OC(=O)Nc1ccccc1-c1ccccc1`, the z-score in [1] was 0.236 (inactive); in test [3], 3.93 (inactive); in [4], 1.27 (inactive); in test [5] it was -0.623 (inactive); in test [6] it was 1.16 (inactive); in test [7] it was 0.311. The z-score was 1.26 (inactive) in test [8]; -0.874 (inactive) in [9]; -0.439 in test [10]; -1.46 in [11]; 1.22 in [12]; -1.31 in test [13]. Besides, the z-score in [14] was -1.4; in test [15], -1.44; in [16], -0.0136; in test [17] it was 0.908 (inactive); in [18], -0.87; in test [19], 0.116. Further, the z-score in [20] is -2.56 (inactive). Also, the composite z-score in test [2] is 0.427.

Consider `COc1ccccc1CN1C(=O)c2ccccc2[C@](Cc2ccccc2I)(C(=O)NCc2ccccc2)[C@@H]1c1ccc(CO)cc1`, for which the z-score in test [1] is -0.0738 (inactive); in test [3], 2.14 (inactive); in [4], -0.0098 (inactive); in [5] it was 0.826 (inactive); in test [6], -0.308 (inactive); in test [7], -0.266. Moreover, the z-score is 0.102 (inactive) in test [8]; 0.377 (inactive) in test [9]; 1.34 in [10]; 0.049 in [11]; 0.218 in [12]; -0.733 in test [13]. The z-score is -0.325 in [14]; -1.92 in test [15]; 0.37 in test [16]; 0.368 (inactive) in [17]; -0.0456 in test [18]; -0.318 in test [19]. In test [20], the z-score was -0.5 (inactive). The composite z-score in [2] came to 0.183.

Regarding `CCOC(=O)C[C@H]1[C@H](OC(=O)c2cc3ccccc3oc2=O)[C@@H](NC(=O)c2ccc3ccccc3c2)c2cc(OCCCO)ccc2N1C(=O)c1ccccc1`, the z-score in [1] was 0.734 (inactive); in test [3], 1.22 (inactive); in test [4] it was -1.04 (inactive); in test [5] it was 0.519 (inactive); in test [6], -2.59 (inactive); in [7], 1.2. Moreover, the z-score is -0.539 (inactive) in [8]; -0.928 (inactive) in [9]; 0.53 in [10]; 0.659 in test [11]; 2.7 in test [12]; 0.582 in [13]. The z-score in [14] was 0.0168; in test [15], -0.608; in test [16], -1.3; in [17], 0.571 (inactive); in [18] it was 0.416; in test [19], 0.755. Besides, in test [20], the z-score is -1.01 (inactive). For the same compound, the composite z-score in test [2] is 0.201.

`C=CCOC(=O)[C@@H]1[C@H]2C(=O)O[C@H](c3ccccc3)[C@H](c3ccccc3)N2[C@H](c2ccc(OCCOC(=O)[C@H]3C[C@H]4C(=O)N[C@@H](CC(C)C)C(=O)N4[C@H]3c3cccc(OCCO)c3)cc2)[C@@]12C(=O)Nc1ccc(I)cc12`: the z-score was -0.0888 (inactive) in test [1]; 2.85 (inactive) in test [3]; -0.154 (inactive) in [4]; 0.789 (inactive) in [5]; -1.24 (inactive) in test [6]; 0.456 in test [7]. Moreover, the z-score in test [8] is 1.07 (inactive); in test [9] it was 1.02 (inactive); in test [10], 0.73; in test [11], 0.704; in test [12] it was 1.54; in test [13] it was -0.533. Besides, the z-score in test [14] was -0.727; in [15], -1.34; in [16], -1.91; in [17], 1.59 (inactive); in [18] it was -0.946; in [19] it was -1.2. Further, in test [20], the z-score was -0.304 (inactive). The compound further returned a composite z-score in [2] of 0.185.
